In PubChem BioAssay AID540351 (The Scripps Research Institute Molecular Screening Center, 2011) one finds inhibition data, which are given here for one compound.

A number with no mark means an inactive call. The rule behind the calls is not given here.

This assay has as its system Phorbol Ester. Kind of assay: selectivity profiling over binding targets, CYP450 – biochemical, Ricerca HitProfilingScreen, selectivity assay for S1P3 agonist project, profiling panel (AID 540351). The following applies: Ricerca receptor/enzyme binding panel plus CYP450, at 30 µM, hits give high values.

`O=C(c1cc(C2CC2)on1)N(C1CCCCC1)C1CCCCC1`: the inhibition was -19%.
